Screens (PubChem BioAssay)
A selection: hits, their analogues and other compounds. The true share with any hit is near 1.8%.
HTT ATP protect = Huntington cell model cytoprotection by ATP luminescence; Potency, µM (doses to about 56.4 µM), inactives show cytoprotection (ATP increase), usual class: activators; 230,000 compounds, 0.14% hits; PC12 HTT-Q103 induced, cytoprotection, ATP luminescence, 40 h; further: % of control where 0% means no effect; nearly all actives have a fitted effect of over 45% in size
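PC12 cells stably carrying ecdysone-inducible Htt exon 1 (Q103)–GFP were induced with 100 nM tebufenozide (final) alongside library compounds in a dose series. Cytoprotection was scored as retained ATP by ATPlite luminescence.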
L3MBTL1 block = L3MBTL1 (human) inhibition; Potency, µM (doses to about 57.1 µM), inactives show at the highest dose activity, negative = inhibition, hits mostly inhibitors; AID 485360; AlphaScreen L3MBTL1–H3K9me1 peptide binding; 230,000 compounds, 0.66% hits; further: on the % scale 0 is the no-effect control and ±100 the full control effect; nearly all actives have a fitted effect of over 60% in size
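Read-out is AlphaScreen signal from streptavidin donor and nickel chelate acceptor beads (10 ug/mL final each) bridging L3MBTL1 (50 nM) and biotinylated K9-monomethylated H3(1-15) peptide (75 nM), after 30 min compound exposure at room temperature.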
JMJD2E inh = inhibitors of human JMJD2E histone demethylase | B2RXH2 | JMJD2E catalytic domain, FDH-coupled NADH fluorescence (FDH is formaldehyde dehydrogenase) | Potency, µM (titrated, usually from 57.1 µM), inactives show at the top dose activity change, negative = inhibition, hits mostly inhibitors | 230,000 compounds, 1.6% hits | AID 2147; active means well fitted inhibition curve with a large enough effect, not every such curve was filed as active; inconclusive means small, poorly fitted or top-dose-only effect, or another doubt; inactive means no such curve, though single readings can be large or run the other way;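 further: 0% = wells with enzyme and -100% = buffer wells without enzyme; nearly all actives have a fitted effect of over 50% in size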
Target sequence (B2RXH2 1-337 limits assumed): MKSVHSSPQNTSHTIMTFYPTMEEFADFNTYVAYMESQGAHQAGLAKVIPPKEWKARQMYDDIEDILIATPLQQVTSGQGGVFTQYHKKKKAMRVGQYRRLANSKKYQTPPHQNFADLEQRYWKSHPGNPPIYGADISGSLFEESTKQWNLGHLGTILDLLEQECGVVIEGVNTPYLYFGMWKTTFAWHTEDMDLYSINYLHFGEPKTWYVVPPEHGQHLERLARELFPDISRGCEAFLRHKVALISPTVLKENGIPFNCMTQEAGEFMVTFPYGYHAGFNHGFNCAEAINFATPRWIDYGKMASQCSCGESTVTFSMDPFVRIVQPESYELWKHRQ
HttQ103 aggreg = inhibitors of mutant huntingtin aggregate formation in PC12 cells; PC12 HttQ103-GFP aggregates, Acumen cytometry, 40 h; Potency, µM (top dose mostly 46.1 µM), for inactives: at the top dose activity change, negative = inhibition, hits mostly inhibitors; 220,000 compounds, 1.1% hits; further: on the % scale 0 is the no-effect control and ±100 the full control effect; nearly all actives have a fitted effect of over 60% in size
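Quantitative HTS on tebufenozide-induced (100 nM) PC12 cells stably expressing polyQ103 Huntingtin exon 1–GFP. Reduction of bright GFP aggregates, detected by laser scanning cytometry after lysis, identified actives across the titration.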
* marks the source's active call; other numbers are inactive results; ! = not confirmed by another sample; [ ] = remark or other dose. Unless noted, the call rests on the fitted dose curve; in most records, active means well fitted curve in the direction sought with a large enough effect; inconclusive means small, poorly fitted or top-dose-only effect, or another doubt; inactive means no such curve, though single readings can be large; an effect the other way counts as inactive or inconclusive. Potency means the concentration at half of the fitted maximal effect.

What do the screens show for `Cc1ccc(NS(=O)(=O)c2ccc(C(=O)N3CCN(c4ccccn4)CC3)cc2)cc1`?
HTT ATP protect: -14%; JMJD2E inh: 6%; HttQ103 aggreg: 11µM*

How did O=C1c2ccc(Oc3ccc4c(c3)C(=O)N(CCCO)C4=O)cc2C(=O)N1CCCO do in these assays?
HTT ATP protect: 0%; JMJD2E inh: inconclusive; HttQ103 aggreg: 5.6µM*

How did CCc1c2c(nc3c(C(C)C)cccc13)-c1cccc(=O)n1C2 do in these assays?
HTT ATP protect: -72%; JMJD2E inh: inconclusive

What do the screens show for `CCN=c1scc(-c2ccc3c(c2)NC(=O)CO3)n1N=C1CCCC1`?
HTT ATP protect: -43%; L3MBTL1 block: -10%; JMJD2E inh: -1%; HttQ103 aggreg: 11µM*

Results for CC1CCN(C2=C(NS(=O)(=O)c3ccccc3)C(=O)c3ccccc3C2=O)CC1 ?
HTT ATP protect: 7%[10 µM]; L3MBTL1 block: 11µM*; JMJD2E inh: inconclusive; HttQ103 aggreg: 6%[9.22 µM]

How did Cc1nc(N=Nc2cc(S(=O)(=O)O)c3cc([N+](=O)[O-])cc(S(=O)(=O)O)c3c2)c(COP(=O)(O)O)c(C=O)c1O do in these assays?
HTT ATP protect: -62%; JMJD2E inh: 7.9µM*

Results for CC(=O)O[C@H]1C2=C(C(=O)[C@H]3O[C@@H]31)[C@@H]1[C@@H]3[C@@H](C)OC=C4[C@H](O)[C@H]5O[C@@H]5C(=O)[C@]43C2O[C@H]1C ?
HTT ATP protect: -5%[10 µM]

How did Cc1ccc(SCC(=O)N2c3ccccc3Sc3ccccc32)cc1 do in these assays?
HTT ATP protect: -36%; L3MBTL1 block: 28%; JMJD2E inh: 3%; HttQ103 aggreg: 16µM*

What do the screens show for `COCCCNc1c2c3c(cccc3[nH]c1=O)C(=O)c1ccccc1-2`?
HTT ATP protect: -40%; JMJD2E inh: -12%; HttQ103 aggreg: 10µM*

How did Cc1ncc(CC(=O)n2cc(C(=O)c3cc(F)ccc3O)cn2)s1 do in these assays?
HTT ATP protect: -13%; L3MBTL1 block: -5%; JMJD2E inh: -8%; HttQ103 aggreg: -13%

How did Cc1ccc(NC(=O)CSc2nnc(-c3ccccn3)n2N)c(Br)c1 do in these assays?
HTT ATP protect: -3%[10 µM]; L3MBTL1 block: 25µM*; JMJD2E inh: 18%; HttQ103 aggreg: -8%[9.22 µM]

Results for O=C1CSC(=S)N1/N=C/c1ccc(O)c(O)c1O ?
HTT ATP protect: 8%[10 µM]; L3MBTL1 block: 1.1µM*; JMJD2E inh: 2.2µM*; HttQ103 aggreg: -16%[9.22 µM]

Results for Cc1ccc(CNC(=O)C2CCCN(S(=O)(=O)c3cccnc3)C2)cc1 (stereo not drawn) ?
HTT ATP protect: 7%; JMJD2E inh: -6%; HttQ103 aggreg: -22%

How did Cc1cc(=O)n(CCO)c(O)c1C#N do in these assays?
HTT ATP protect: 9%; JMJD2E inh: inconclusive; HttQ103 aggreg: 18%

Results for O=C(O)c1ccccc1-c1noc(-c2ccccc2F)n1 ?
L3MBTL1 block: 18%

What do the screens show for `CC1(C)CC(=O)C(N=Nc2cccc([N+](=O)[O-])c2)=C(O)C1`?
HTT ATP protect: 6%[10 µM]; L3MBTL1 block: -9%; JMJD2E inh: -7%; HttQ103 aggreg: 9%[9.22 µM]

Results for S=c1nc(-c2cc(Cl)ccc2Cl)[nH][nH]1 ?
HTT ATP protect: inconclusive; L3MBTL1 block: 16%; JMJD2E inh: -18%; HttQ103 aggreg: 28%

How did CCc1oc(C(=O)O)cc1CN(CC)CC do in these assays?
HTT ATP protect: 7%[10 µM]; JMJD2E inh: 7%; HttQ103 aggreg: 16%

How did CC1(Cn2ccnn2)[C@H](C(=O)O)N2C(=O)C[C@H]2S1(=O)=O (stereo partly drawn) do in these assays?
HTT ATP protect: -12%; HttQ103 aggreg: -8%

Results for COc1cccc(-c2nc(N(C)Cc3ccco3)c3ccccc3n2)c1 ?
HTT ATP protect: -37%

Results for O=c1oc2ccccc2nc1/C=C(O)/C=C/c1ccc(F)cc1 ?
HTT ATP protect: 10%[10 µM]; L3MBTL1 block: inconclusive; JMJD2E inh: 2%; HttQ103 aggreg: 1%

Results for O=c1cc(-c2ccc(O)cc2O)oc2ccccc12 ?
HTT ATP protect: -26%[1.9 µM]; JMJD2E inh: inconclusive

What do the screens show for `CCc1ccccc1N(C)C(=O)CCc1nc(-c2ccc(C)cc2)no1`?
HTT ATP protect: -66%; L3MBTL1 block: 65%; JMJD2E inh: -7%; HttQ103 aggreg: 11µM*

How did C#C[C@@]1(O)CCC2C3CCc4cc(O)ccc4C3CC[C@@]21C (stereo partly drawn) do in these assays?
HTT ATP protect: -39%; JMJD2E inh: 2%

Results for O=C(N/N=C1/C[C@@H](O)[C@@H](O)[C@@H]2[C@@H]3C(=O)N(Cc4ccc5c(c4)OCO5)C(=O)[C@H]3CC[C@H]12)OCc1ccccc1 ?
HTT ATP protect: -40%[10 µM]

What do the screens show for `Cc1cccc([C@@H]2CN(C)CCc3c2cc(O)c(O)c3Cl)c1`?
HTT ATP protect: inconclusive; JMJD2E inh: 14µM*

Results for Cc1ccc(C(c2nnnn2C2CCCCC2)N(C)C2CCCCC2)cc1 (stereo not drawn) ?
HTT ATP protect: 1%; JMJD2E inh: 2%; HttQ103 aggreg: 11µM*

How did Cc1c(C(=O)NN2CCCCC2)nn(-c2ccc(Cl)cc2Cl)c1-c1ccc(Cl)cc1 do in these assays?
HTT ATP protect: -326%; HttQ103 aggreg: -43%

How did Cc1ccc(C)c(S(=O)(=O)NCc2ccncc2)c1 do in these assays?
HTT ATP protect: -15%; L3MBTL1 block: 0%; JMJD2E inh: 4%; HttQ103 aggreg: 10µM*

How did O=C(O)c1cccc(NC(=S)N/N=C/c2ccccn2)c1 do in these assays?
HTT ATP protect: -79%; L3MBTL1 block: 20µM*; JMJD2E inh: inconclusive; HttQ103 aggreg: 3%

How did COc1ccc(C2C3=C(CC(C)(C)CC3=O)Oc3ncn(Cc4ccccc4)c(=N)c32)cc1 (stereo not drawn) do in these assays?
HTT ATP protect: 4µM*; JMJD2E inh: -4%; HttQ103 aggreg: -19%

What do the screens show for `C=CCc1cccc(/C=N/NC(=O)CNc2ccccc2)c1O`?
HTT ATP protect: -73%; JMJD2E inh: inconclusive; HttQ103 aggreg: 11µM*

What do the screens show for `COc1cc(SC)ccc1C(=O)NC(C)C`?
HTT ATP protect: 13µM*; L3MBTL1 block: -10%; JMJD2E inh: -6%; HttQ103 aggreg: 0%

What do the screens show for `c1cc2c(cc1-c1cnc3n1CCC3)OCCO2`?
HTT ATP protect: 26%; L3MBTL1 block: -3%; JMJD2E inh: -5%; HttQ103 aggreg: 25µM*

What do the screens show for `CC[C@@H](C)C(N)C(=O)O` (stereo partly drawn)?
HTT ATP protect: -8%; HttQ103 aggreg: 19%

Results for CC(=O)NC1=C(N(C)C2CCS(=O)(=O)C2)C(=O)c2ccccc2C1=O (stereo not drawn) ?
L3MBTL1 block: -18%; JMJD2E inh: 4%; HttQ103 aggreg: 13µM*

Results for COc1ccc(CN2C(=O)c3cccnc3C2Nc2cc(Cl)ccc2OC)cc1 (stereo not drawn) ?
HTT ATP protect: 11%[10 µM]; L3MBTL1 block: inconclusive; JMJD2E inh: 14µM*; HttQ103 aggreg: 23%

Results for COc1cccc([C@@H]2Oc3ccc(OC)cc3/C(=N/O[C@@H](C)c3cc(-c4c(C)cc(C)cc4C)no3)[C@@H]2O)c1 ?
HTT ATP protect: 0%[10 µM]

Results for Nc1nc2c(nc(Br)n2C2O[C@H]3COP(=O)(O)O[C@@H]3C2O)c(=O)[nH]1 (stereo partly drawn) ?
JMJD2E inh: 5%

How did CCSS(=O)(=O)c1cccc2cccnc12 do in these assays?
HTT ATP protect: 2%[10 µM]; L3MBTL1 block: -8%; JMJD2E inh: 3.2µM*; HttQ103 aggreg: -18%[9.22 µM]
